This is one part of a sample in which hits are shown more often than they occur.
Shiga inhibitor – inhibitors of Shiga toxin in Vero cells | Vero cells, Shiga toxin protein synthesis inhibition reporter | inhibition, % at 38.7 µM | 290,000 tested, 9.2% active; in the data active = inhibition mostly above about 28%, no sharp cut-off; inactive = mostly below about 43%; also: 0% is about no effect
Sm TGR block – blocks Schistosoma mansoni thioredoxin glutathione reductase; Q962Y6; purified TGR, DTNB reduction, TNB absorbance 405 nm; Potency, µM (series often up to 114 µM), for inactives: at the top dose activity change, negative = inhibition, most hits filed as inhibitors; 360,000 tested, 3% active; also: potency is read from the fitted curve at half-maximal effect; % is scaled to controls: 0 for no effect and ±100 for the full control effect; nearly all actives have a fitted effect of over 60% in size
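First, TGR (20 nM dispensed) and NADPH were mixed with compound. Second, a 15 min room-temperature incubation followed. Third, further NADPH and then DTNB were added to start the reaction. Finally, TNB absorbance was monitored kinetically.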
FBPA Giardia inh – blocks Giardia fructose-bisphosphate aldolase activity | 290,000 tested, 0.71% active | purified Giardia FBPA | A8B2U2 | Potency, µM (series often up to 59.6 µM), for inactives: at the highest dose activity, negative = inhibition, actives largely listed as inhibitors; also: potency is read from the fitted curve at half-maximal effect; % is scaled to controls: 0 for no effect and ±100 for the full control effect; nearly all actives have a fitted effect of over 55% in size
Target sequence (A8B2U2 whole entry, looked up): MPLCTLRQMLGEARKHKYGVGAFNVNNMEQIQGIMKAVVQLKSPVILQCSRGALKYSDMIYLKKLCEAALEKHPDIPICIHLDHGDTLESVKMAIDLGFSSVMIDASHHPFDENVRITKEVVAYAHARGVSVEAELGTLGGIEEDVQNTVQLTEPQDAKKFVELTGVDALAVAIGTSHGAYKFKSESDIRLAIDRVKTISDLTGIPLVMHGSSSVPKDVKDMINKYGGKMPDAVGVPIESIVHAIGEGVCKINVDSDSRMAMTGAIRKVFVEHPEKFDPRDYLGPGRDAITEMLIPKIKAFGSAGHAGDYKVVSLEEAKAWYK
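Giardia FBPA (40 nM reagent) was preincubated 10 min at RT with compound (up to 57.5 uM final), then substrate plus GAPDH/TPI/NAD/arsenate coupling system with diaphorase/resazurin was added; resorufin fluorescence (525/598 nm) was read after 20 min.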
TbPYK inhibitor – T. brucei pyruvate kinase inhibition. AID 624173. Q57TT1. Potency, µM (doses to about 76.8 µM), without a hit: top-dose activity, negative = inhibition, most hits filed as inhibitors. TbPYK enzyme, Kinase-Glo Plus ATP luminescence, 45 min. 410,000 tested, 0.12% active; also: potency is read from the fitted curve at half-maximal effect; % is scaled to controls: 0 for no effect and ±100 for the full control effect; nearly all actives have a fitted effect of over 50% in size
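Luminescent Kinase-Glo Plus end-point after 45 min room-temperature reaction of T. brucei pyruvate kinase started with 130 uM ADP (final). Buffer TEA 50 mM pH 7.2 with KCl, MgCl2, BSA, Tween-20; titration-based qHTS with fitted concentration-effect curves.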
LmPK inhibitor – blocks Leishmania mexicana pyruvate kinase activity; Q27686; 290,000 tested, 0.37% active; Potency, µM (top dose mostly 57.5 µM), inactives show top-dose activity change, negative = inhibition, usual class: inhibitors; purified LmPK, Kinase-Glo ATP luminescence, 1 h; also: potency is read from the fitted curve at half-maximal effect; % is scaled to controls: 0 for no effect and ±100 for the full control effect
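Kinase-Glo luminescence read after 1 h RT reaction of 0.1 nM LmPK with 0.5 mM PEP and 0.1 mM ADP. Activity scaled between uninhibited and enzyme-free controls.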
CHX counter – affects cycloheximide protein synthesis inhibition readout, counter-screen | cell reporter, cycloheximide protein synthesis inhibition counterscreen | AID 2314 | 300,000 tested, 12% active | max response, %; in the data active = max response mostly above about 13%, no sharp cut-off; inactive = mostly below about 14%; also: read at 38.3 µM for the half of the compounds with a filed dose; 0% is about no effect
Numbers without * were called inactive. Unless noted, calls follow the shape of the dose curve; as a rule, active = well fitted curve in the direction sought with a large enough effect; inconclusive = small, poorly fitted or top-dose-only effect, or another doubt; inactive = no such curve, though single readings can be large; an effect the other way counts as inactive or inconclusive.

Results for O=C(CN1C(=O)C2C3C=CC(C3)C2C1=O)NCc1ccccc1 (stereo not drawn) ?
Shiga inhibitor: -23; Sm TGR block: 12%; FBPA Giardia inh: -3%; TbPYK inhibitor: -4%; LmPK inhibitor: -3%; CHX counter: -4

What do the screens show for `CC(=O)c1ccc(NC(=S)NN2C(C)CCCC2C)cc1` (stereo not drawn)?
Shiga inhibitor: -27; Sm TGR block: 51%; FBPA Giardia inh: 0%; TbPYK inhibitor: 3%; LmPK inhibitor: 5%; CHX counter: -4

What do the screens show for `Cc1ccc(/C(N)=N/OC(=O)/C=C/c2ccccc2)cc1`?
Shiga inhibitor: 55; Sm TGR block: 4%; FBPA Giardia inh: 2%; TbPYK inhibitor: -2%; LmPK inhibitor: 0%; CHX counter: 23*

How did CN1c2ccccc2Oc2nnc(N3CCN(Cc4ccccc4)CC3)cc21 do in these assays?
Shiga inhibitor: 54*; Sm TGR block: 0%; FBPA Giardia inh: 1%; TbPYK inhibitor: -1%; LmPK inhibitor: -16%; CHX counter: 30*

What do the screens show for `Nc1nc(CCl)nc(N(c2ccccc2)c2ccccc2)n1`?
Shiga inhibitor: 12; Sm TGR block: 11µM*; FBPA Giardia inh: 8%; TbPYK inhibitor: -6%; LmPK inhibitor: 1%; CHX counter: 12

What do the screens show for `NC(N)=NC(=S)Nc1ccc(Cl)cc1`?
Shiga inhibitor: 39*; Sm TGR block: -4%; FBPA Giardia inh: inconclusive; TbPYK inhibitor: 5%; LmPK inhibitor: 7%; CHX counter: 34*

What do the screens show for `Cc1ccc2nc(NC(=O)C3CCCN(S(=O)(=O)c4cccc5nsnc45)C3)sc2c1` (stereo not drawn)?
Shiga inhibitor: 27; Sm TGR block: 0%; FBPA Giardia inh: -3%; TbPYK inhibitor: -1%; LmPK inhibitor: -2%; CHX counter: 25*

What do the screens show for `Cc1c(CNCCCc2ccccc2)c(C(=O)O)c(C)n1Cc1ccc(Cl)cc1`?
Sm TGR block: -18%; TbPYK inhibitor: 3%

How did CC(=C/c1ccccc1)/C=N/NC(=O)c1cnccn1 do in these assays?
Shiga inhibitor: 51*; Sm TGR block: -27%; FBPA Giardia inh: 1%; TbPYK inhibitor: 0%; LmPK inhibitor: -1%; CHX counter: 30*

What do the screens show for `O=C(Nc1ccc(F)cc1)C1CCN(c2nc3ccccc3n3cccc23)CC1`?
Sm TGR block: 0%; TbPYK inhibitor: 0%

What do the screens show for `O=C(/C(=C/c1ccc(Cl)cc1)c1nc2ccccc2[nH]1)c1ccccc1`?
Shiga inhibitor: 41*; Sm TGR block: 7%; FBPA Giardia inh: -1%; TbPYK inhibitor: 3%; LmPK inhibitor: 3%; CHX counter: 37*

What do the screens show for `Cc1ccc(-c2ccc(SCC(=O)N3CCc4ccccc43)nn2)cc1`?
Shiga inhibitor: -11; Sm TGR block: 6%; FBPA Giardia inh: 4%; LmPK inhibitor: 3%; CHX counter: -7

What do the screens show for `COc1ccccc1NC(=O)C1CCN(C(=O)NCc2ccccc2)CC1`?
Shiga inhibitor: -3; Sm TGR block: -5%; FBPA Giardia inh: -3%; TbPYK inhibitor: -3%; LmPK inhibitor: -7%; CHX counter: -6

How did Cc1cccc(Nc2nc(N)nc(CSc3nccn3C)n2)c1 do in these assays?
Shiga inhibitor: 51*; Sm TGR block: 8%; FBPA Giardia inh: 1%; TbPYK inhibitor: -5%; LmPK inhibitor: -4%; CHX counter: 11

What do the screens show for `O=C(CN1C(=O)CCC1=O)c1ccc(-c2ccccc2)cc1`?
Shiga inhibitor: 83*; Sm TGR block: -1%; FBPA Giardia inh: 3%; TbPYK inhibitor: -6%; LmPK inhibitor: 4%; CHX counter: 63*

How did COc1ccccc1OCc1cc(C(=O)N2CC3C[C@@H]4CC2C[C@H](C3)C4)no1 do in these assays?
Shiga inhibitor: 76*; Sm TGR block: 0%; TbPYK inhibitor: 7%; LmPK inhibitor: 4%; CHX counter: 51*

How did COc1ccc(-c2cc(C(=O)NCc3cccnc3)no2)cc1OC do in these assays?
Shiga inhibitor: 16; Sm TGR block: 7%; FBPA Giardia inh: 2%; TbPYK inhibitor: 0%; LmPK inhibitor: -5%; CHX counter: -12

What do the screens show for `Cc1c(NC(=O)C(C)N(c2ccccc2)S(C)(=O)=O)c(=O)n(-c2ccccc2)n1C` (stereo not drawn)?
Shiga inhibitor: 21; Sm TGR block: 13%; FBPA Giardia inh: 1%; TbPYK inhibitor: 2%; LmPK inhibitor: 2%; CHX counter: -2

Results for COc1ccc(CN2CCN(c3nc4ccccc4s3)CC2)cc1 ?
Shiga inhibitor: 21; Sm TGR block: 5%; FBPA Giardia inh: 0%; TbPYK inhibitor: -2%; LmPK inhibitor: -5%; CHX counter: 16

What do the screens show for `N#Cc1nc(-c2cccs2)oc1NCCc1ccccc1`?
Shiga inhibitor: 74*; Sm TGR block: 25%; FBPA Giardia inh: -4%; TbPYK inhibitor: -2%; LmPK inhibitor: 10%; CHX counter: 34

Results for O=C(O)c1ccc(Nc2nc(-c3ccccc3)cs2)cc1 ?
Shiga inhibitor: 112*; Sm TGR block: 6%; FBPA Giardia inh: 16%; TbPYK inhibitor: -6%; LmPK inhibitor: 1%; CHX counter: 27*

What do the screens show for `Clc1ccc(-c2nc(-c3ccncc3)no2)c(Cl)c1`?
TbPYK inhibitor: 0%

What do the screens show for `O=C(NCCc1ccc(F)cc1)Nc1ccccc1`?
Shiga inhibitor: 31*; Sm TGR block: 7%; FBPA Giardia inh: 11%; TbPYK inhibitor: 3%; LmPK inhibitor: -1%; CHX counter: 30*

How did CC(=O)Nc1ccc2nc(C3CC3)n(Cc3ccc(Cl)cc3)c(=O)c2c1 do in these assays?
Shiga inhibitor: 49*; Sm TGR block: 5%; FBPA Giardia inh: 3%; TbPYK inhibitor: -1%; LmPK inhibitor: 11%; CHX counter: 23*

How did CCn1c(SCC(=O)Nc2ccccc2OC)nc2ccccc2c1=O do in these assays?
Shiga inhibitor: -19; Sm TGR block: 0%; FBPA Giardia inh: 6%; TbPYK inhibitor: 6%; LmPK inhibitor: 0%; CHX counter: 3

How did CC(C)(C)c1ccc(NC(=O)COC(=O)c2ccc([N+](=O)[O-])s2)cc1 do in these assays?
Shiga inhibitor: 63; Sm TGR block: -16%; FBPA Giardia inh: -20%; TbPYK inhibitor: 4%; LmPK inhibitor: 2%; CHX counter: 14*

What do the screens show for `COc1ccc(OC)c(NC(=O)Cn2c(CCC(=O)O)ccc2-c2cccs2)c1`?
Shiga inhibitor: -8; Sm TGR block: inconclusive; FBPA Giardia inh: -6%; TbPYK inhibitor: -3%; LmPK inhibitor: 0%; CHX counter: -2

How did COc1ccc(NC(=O)C2CCCC2)cc1 do in these assays?
Shiga inhibitor: 22; Sm TGR block: -119%; FBPA Giardia inh: -1%; TbPYK inhibitor: -9%; LmPK inhibitor: 1%; CHX counter: 10
